# Source: PubChem
# In the library only some 1.6% were active in any assay of this set; here they are far more common.
# KCNQ2 block = blocks the rat KCNQ2 potassium channel | O88943 | CHO-K1 KCNQ2, FluxOR thallium flux, 20 min; active compounds read low | B-score at 10 µM | hit rate 1.1% among 310,000 | AID 2156;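 active means fluorescence ratio B-score at most minus 3 library SDs, with starting brightness B-score within 2 library SDs, cut at about -5.5 in these data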
# KCNQ2 pot = KCNQ2 (rat) channel potentiation; CHO-K1 KCNQ2, FluxOR thallium flux fluorescence; active compounds read high; B-score at 10 µM; hit rate 0.54% among 310,000; AID 2239;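 active means fluorescence ratio B-score at least 3 SD of library B-scores, with initial fluorescence B-score within 3 of them, cut at about 5.3 in these data; same plate scores as AID 2156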;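 further: B-score of peak minus minimum over baseline fluorescence ratio after K+ and Tl+ stimulus; positive B-score means potentiation of KCNQ2 with more thallium influx and brighter signal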
# Kir21 conf inh = confirmation of mouse Kir2.1 potassium channel inhibitors; shares compounds with KCNQ2 pot; Kir2.1-expressing cells, FluxOR thallium flux fluorescence; active compounds read low; Tl flux remaining, % of negative control (active compounds read low), % at 10 µM; hit rate 41% among 2,300;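 active means Primary-screen hit whose thallium flux fell at least 3 control SD below untreated wells in both duplicates, with normal baseline fluorescence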;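 further: 0% = blank wells without stimulus and 100% = stimulated no-compound controls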
# HEK293 ctr = parental HEK293 activity in Kir2.1 inhibitor counter-screen; FluxOR signal as % of negative control (100 = no effect), % at 10 µM; shares compounds with KCNQ2 pot; parental HEK293 cells, FluxOR thallium flux fluorescence; 0% = unstimulated blank wells; hit rate 19% among 2,300;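 active means dye signal at least 3 control SD above or below untreated wells in both duplicates, raw fluorescence within 3, either direction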;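 further: percent is based on the flux ratio of peak minus minimum fluorescence over baseline F0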
# CHO-K1 ctr = alters thallium flux in parental CHO-K1 cells, KCNQ2 counter-screen | hit rate 43% among 1,200 | shares compounds with KCNQ2 pot | FluxOR thallium flux fluorescence; zero = vehicle mean+3SD, 100% = vehicle-minus-blank window | activity increase over 3SD of controls, % at 10 µM | AID 2282;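 active means signal rise of at least 3 SD above the untreated control mean, in both duplicate wells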;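 further: counter screen of KCNQ2 potentiator hits so any rise reflects channel-independent effects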
# KCNQ1 pot spec = human KCNQ1 counter-target activity of KCNQ2 potentiators; shares compounds with KCNQ2 pot; hit rate 28% among 1,200; activation over 3SD threshold, % at 10 µM; CHO KCNQ1 stable, FluxOR thallium flux fluorescence; beyond 3SD, as % of vehicle-control signal;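 active means fluorescence ratio rise of at least 3 SD of vehicle wells above their mean, in both replicate wells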;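 further: 0% = vehicle mean plus 3 SD and 100% = vehicle minus unstimulated blank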
# Target sequence (P51787 whole entry, looked up): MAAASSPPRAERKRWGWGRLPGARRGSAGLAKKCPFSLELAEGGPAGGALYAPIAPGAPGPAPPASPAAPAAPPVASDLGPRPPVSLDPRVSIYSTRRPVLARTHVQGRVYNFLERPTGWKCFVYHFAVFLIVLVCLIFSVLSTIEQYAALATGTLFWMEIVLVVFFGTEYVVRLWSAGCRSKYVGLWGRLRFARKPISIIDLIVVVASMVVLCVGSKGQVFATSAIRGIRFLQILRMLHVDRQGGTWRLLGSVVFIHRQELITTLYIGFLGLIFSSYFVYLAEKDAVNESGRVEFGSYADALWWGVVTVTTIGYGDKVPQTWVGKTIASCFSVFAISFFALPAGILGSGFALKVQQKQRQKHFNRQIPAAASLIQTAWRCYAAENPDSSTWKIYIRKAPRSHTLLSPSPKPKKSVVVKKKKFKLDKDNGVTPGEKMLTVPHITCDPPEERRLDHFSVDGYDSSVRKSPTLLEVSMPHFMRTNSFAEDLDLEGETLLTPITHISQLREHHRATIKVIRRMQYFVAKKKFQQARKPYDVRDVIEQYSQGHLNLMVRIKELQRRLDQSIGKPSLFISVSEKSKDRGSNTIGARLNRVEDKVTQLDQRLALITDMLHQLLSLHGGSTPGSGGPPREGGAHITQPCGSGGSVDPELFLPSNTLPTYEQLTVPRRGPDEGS
# KCNQ2 pot confirm = confirmation of rat KCNQ2 potassium channel potentiators | hit rate 68% among 1,200 | potentiation, less the hit threshold, % at 10 µM | CHO-KCNQ2 cells, FluxOR thallium flux fluorescence | AID 2287 | shares compounds with KCNQ2 pot;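 active means fluorescence ratio rising 3 SD or more over the vehicle control mean in both replicates, plus primary screen hit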;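 further: peak minus minimum thallium fluorescence divided by baseline after K/Tl stimulus; 0% = vehicle mean plus 3 SD and 100% = vehicle minus unstimulated blank difference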
# Kir21 spec = mouse Kir2.1 off-target activity of KCNQ2 potentiators; shares compounds with KCNQ2 pot; activity over 3SD threshold, % at 10 µM; AID 2345; hit rate 2% among 1,200; HEK293 Kir2.1, FluxOR thallium flux fluorescence;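 active means fluorescence ratio rise of at least 3 SD above the vehicle-control mean, seen in both replicates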;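 further: 0% = vehicle mean plus 3 SD and 100% = vehicle minus no-stimulus blank window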
# KCNQ2 W236L MoA = potentiates the retigabine-insensitive rat KCNQ2 W236L mutant channel | shares compounds with KCNQ2 pot | CHO KCNQ2-W236L, automated patch clamp current | current increase over 3SD of negative controls (%), active compounds read high, % at 25 µM | hit rate 10% among 940;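 active means current increase at least 3 SD of the untreated controls above them in both duplicate recordings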
# Numbers without * were called inactive; i = inactive; nt = no result given.
SMILES,KCNQ2 block,KCNQ2 pot,Kir21 conf inh,HEK293 ctr,others
CCCCn1c(SCC(=O)Nc2cc(C(F)(F)F)cc(C(F)(F)F)c2)nnc1C(CC)N(C)C (stereo not given),i,nt,nt,nt,
N=c1c2c(ncn1CCCO)Oc1c(ccc3ccccc13)C2c1ccccc1 (stereo not given),i,nt,nt,nt,
COc1ccc(CNC(=O)C2CCCN2C)cc1OC (stereo not given),i,0.15,nt,nt,
Cc1c(-n2c(SCC(=O)C(C)(C)C)nc3ccccc3c2=O)c(=O)n(-c2ccccc2)n1C,i,0.29,nt,nt,
COC(=O)c1ccc(NS(=O)(=O)c2cc(-c3cc(C)no3)ccc2OC)cc1,i,nt,nt,nt,
CC(C)n1c(O)c(N=Nc2ccc(Cl)c(C(=O)O)c2)c2ccccc21,i,7.5*,i,i,CHO-K1 ctr=78*;KCNQ1 pot spec=29*;KCNQ2 pot confirm=23*;Kir21 spec=-32;KCNQ2 W236L MoA=50%*
Clc1ccc(CNC2CCN(Cc3ccccc3)CC2)cc1,i,nt,28%*,i,
Cn1c(SCc2cccc(F)c2)nnc1-c1ccncc1,i,0.12,nt,nt,
COc1ccccc1CNC(=O)c1n[nH]c2ccccc12,i,0.13,nt,nt,
CCc1nc(SCC(=O)NCCc2ccccc2)c2c(=O)n(C)c(=O)n(C)c2n1,i,0.86,nt,nt,
Cc1cccn2cc(CCNC(=O)c3cccs3)nc12,i,2.7,nt,nt,
Cc1onc(-c2c(F)cccc2Cl)c1C(=O)OCC(=O)c1c[nH]c2ccccc12,i,6.4*,i,i,CHO-K1 ctr=-5;KCNQ1 pot spec=-10;KCNQ2 pot confirm=-1;Kir21 spec=-21
Cc1cc(C)c2nc(SC(C)C#N)cc(C)c2c1 (stereo not given),i,5.6*,i,68%*,CHO-K1 ctr=75*;KCNQ1 pot spec=-9;KCNQ2 pot confirm=-12;Kir21 spec=-44;KCNQ2 W236L MoA=i
Cc1nnc(C)n1/N=C/c1cc(Br)cc(Br)c1O,i,11*,i,i,CHO-K1 ctr=-23;KCNQ1 pot spec=41*;KCNQ2 pot confirm=17*;Kir21 spec=-30;KCNQ2 W236L MoA=i
CCn1c(SCc2nc3ccccc3s2)nnc1-c1ccccc1,i,nt,nt,nt,
COCCn1cnc2c1c(=O)n(CC(=O)OCC(=O)NCC(F)(F)F)c(=O)n2Cc1ccccc1,i,nt,nt,nt,
COc1cccc2sc(Nc3nnc(-c4ccc(F)cc4)o3)nc12,i,20*,i,468%*,CHO-K1 ctr=-10;KCNQ1 pot spec=-15;KCNQ2 pot confirm=60*;Kir21 spec=-6;KCNQ2 W236L MoA=i
Cc1cc(N2CCCCC2)nc(NCc2ccccc2)n1,i,1.2,48%*,i,
CCOC(=O)c1cc(-c2ccccc2)nc2ccc(C)cc12,i,nt,nt,nt,
CCC(C)c1ccc(NC(=O)C2CC3CCC2C3)cc1 (stereo not given),i,26*,i,i,CHO-K1 ctr=7.5*;KCNQ1 pot spec=-3;KCNQ2 pot confirm=105*;Kir21 spec=-39;KCNQ2 W236L MoA=i
CCN1CCN(c2cc(C)c3cc(NC(=S)N4CCCC(C)C4)ccc3n2)CC1 (stereo not given),i,0.08,nt,nt,
COc1ccc(OC)c(NC(=O)C2CCC(CNc3c(N4CCOCC4)c(=O)c3=O)CC2)c1 (stereo not given),i,nt,nt,nt,
CCn1c(=O)c(C(=O)NCCc2ccc(Cl)cc2)c(O)c2ccccc21,i,1.2,nt,nt,
CC(C)n1cc(NC(=O)c2cc(-c3ccccc3)on2)cn1,i,12*,i,214%*,CHO-K1 ctr=14*;KCNQ1 pot spec=-11;KCNQ2 pot confirm=11*;Kir21 spec=-15;KCNQ2 W236L MoA=i
O=C1C(CSCc2ccccc2)NC(=S)N1c1ccccc1 (stereo not given),i,nt,nt,nt,
SMILES,KCNQ2 block,KCNQ2 pot,Kir21 conf inh,HEK293 ctr,others
CC(C)CN(C(=O)Cn1nnc(-c2ccc(F)cc2)n1)C1CCS(=O)(=O)C1 (stereo not given),i,0.79,nt,nt,
Clc1ccccc1Cc1noc(CN2CCN(c3cnccn3)CC2)n1,i,nt,nt,nt,
O=C(NC(=S)NCc1ccccc1)c1ccccc1F,i,0.78,nt,nt,
Cc1cccc(C)c1NC(=O)c1nc(S(=O)(=O)Cc2ccccc2)ncc1Cl,i,nt,nt,nt,
O=C(COC(=O)c1ccc[nH]c1=O)NC1CCCCC1,i,0.19,nt,nt,
Cc1ccc(-c2[nH][nH]c(=O)c(=O)c2N=Nc2ccccc2)cc1,i,nt,nt,nt,
O=C(NCC(=O)N1CCN(Cc2ccccc2)CC1)c1ccc(Br)o1,i,nt,nt,nt,
CN(c1ccccc1)S(=O)(=O)c1cc(Cl)ccc1Cl,i,nt,nt,nt,
O=C(CN1C(=O)NC2(CCCC2)C1=O)Nc1cc(Cl)ccc1N1CCOCC1,i,0.11,nt,nt,
O=C(COc1ccc(-c2ccccc2)cc1)N1CCN(C(=O)c2cccs2)CC1,i,0.03,nt,nt,
CN1CCN(C2Cc3cc(F)ccc3Sc3ccc(Cl)cc32)CC1 (stereo not given),i,nt,nt,nt,
CCOC(=O)c1sc(=S)n(C)c1NC(=O)c1ccccc1,i,nt,nt,nt,
N#CC(c1cccc(C(F)(F)F)c1)(c1ncc(C(F)(F)F)cc1Cl)N1CCOCC1 (stereo not given),i,nt,nt,nt,
CN(C)CCn1cnc2c(c1=N)C(c1ccccc1)c1ccc3ccccc3c1O2 (stereo not given),i,nt,nt,nt,
CN(c1ccccc1)S(=O)(=O)c1cccc(NC(=O)CSc2nncn2C)c1,i,0.07,nt,nt,
O=C(CN1C(=O)NC2(CCCC2)C1=O)Nc1nc2ccccc2[nH]1,i,nt,nt,nt,
COC(=O)C1(O)CC(CC(C)C)=NN1C(=O)c1ccccc1 (stereo not given),i,8.8*,i,i,CHO-K1 ctr=8.6*;KCNQ1 pot spec=-10;KCNQ2 pot confirm=23*;Kir21 spec=-42;KCNQ2 W236L MoA=i
Cc1cc(Br)ccc1OCC(=O)NNC(=O)Cc1ccccc1,i,0.69,nt,nt,
CCn1c(CSCc2ccc(C)cc2)nnc1SCC(=O)NCc1ccccc1,i,nt,i,i,
COc1ccc(NC(=O)CCCc2ccccc2)c(OC)c1,i,5.5*,i,i,CHO-K1 ctr=93*;KCNQ1 pot spec=-4;KCNQ2 pot confirm=8.7*;Kir21 spec=-24;KCNQ2 W236L MoA=i
O=C(C1=NN(c2ccccc2)C(=O)CC1)N1CCc2ccccc2C1,i,nt,nt,nt,
COc1ccc(OCCOCCOc2ccc(C)cc2[N+](=O)[O-])cc1,i,nt,nt,nt,
ON/C=N/C(=S)Nc1ncc(C(F)(F)F)cc1Cl,i,11*,i,140%*,CHO-K1 ctr=-1;KCNQ1 pot spec=-13;KCNQ2 pot confirm=41*;Kir21 spec=-37;KCNQ2 W236L MoA=i
COc1ccc(C(=O)c2no[n+]([O-])c2C(=O)c2ccc(OC)cc2)cc1,i,nt,nt,nt,
O=C(CSc1n[nH]c(-c2ccncc2)n1)Nc1ccc(Cl)c(Cl)c1,i,0.1,nt,nt,
Cc1ccc(NC(=O)c2ccc(OC(F)(F)F)cc2)cc1S(=O)(=O)N(C)C,i,0.34,nt,nt,
